The source of these data is PubChem BioAssay (NCI).

The panel holds about 79,000 compounds, 15% with a hit somewhere; the sample as a whole holds those more often. Unmarked numbers belong to inactive results. Calls of active or inactive are those of the source. Cut-off read from the data, not from the text of the source: active = growth inhibition above about 70%; inactive = the rest.

Test [1] can be described thus: NCI Yeast Anticancer Drug Screen. Data for the rad50 strain (AID 155).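 Note: 0% = growth of vehicle-only cultures of the same strain.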 Conditions: S. cerevisiae rad50 strain growth inhibition; at 50.0 µM; stronger effect = higher value. The method in brief:
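Genetically altered yeast (DNA repair pathway); compound treatment; growth inhibition vs vehicle ctrl.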

Test [2] in a line: NCI Yeast Anticancer Drug Screen. Data for the mec2-1 strain (AID 157). The note with it: S. cerevisiae mec2-1 strain, at 50.0 µM, stronger effect = higher value. In a few lines:
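Mutant yeast (mec2-1) grown with compound; growth inhibition relative to vehicle control reported.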

Test [3] is described as follows: NCI Yeast Anticancer Drug Screen. Data for the sgs1 mgt1 strain (AID 161).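 Note: 0% = growth of cultures given vehicle only.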 Conditions: S. cerevisiae sgs1 mgt1 strain, at 50.0 µM, stronger effect = higher value. The method in brief:
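Growth of a repair-deficient yeast mutant was monitored after compound treatment and expressed as inhibition relative to vehicle-treated cultures.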

Test [4] can be described thus: NCI Yeast Anticancer Drug Screen. Data for the cln2 rad14 strain (AID 165).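 Note: 0% = growth equal to vehicle treated cultures.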 Conditions: S. cerevisiae cln2 rad14 strain, at 50.0 µM, stronger effect = higher value. In a few lines: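 Readout is yeast growth inhibition versus vehicle-treated controls, using a strain with cln2 and rad14 alterations exposed to compound.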
Test [5] in a line: NCI Yeast Anticancer Drug Screen. Data for the bub3 strain (AID 167). Conditions: S. cerevisiae bub3 mutant strain, at 50.0 µM, stronger effect = higher value. In a few lines:
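Yeast carrying a defined mutation is treated with each compound, and growth is compared with that of vehicle-exposed cells to give inhibition.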

Test [6] is described as follows: NCI Yeast Anticancer Drug Screen. Data for the mlh1 rad18 strain (AID 175). Conditions: S. cerevisiae mlh1 rad18 strain growth inhibition; at 50.0 µM; stronger effect = higher value. The method in brief:
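Genetically defined yeast (DNA repair-deficient) exposed to compounds; growth inhibition determined relative to vehicle.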

For the molecule `NC(=O)C(Cc1ccccc1)NC(=O)C1CCCN1` (configuration not stated), the growth inhibition is 4.2% in test [1]; 1.35% in test [2]; 2.5% in test [3]; -33.9% in test [4]; -6.1% in test [5]; 24.6% in test [6].

Take `COC(=O)C(C)c1cc2ccccc2[nH]1` (configuration not stated): the growth inhibition in test [1] is -8%; in test [2] it was -8.65%; in test [3], 0.9%; in test [4] it was -11.4%; in test [5] it was -46.7%; in test [6] it was 0.75%.

As to `CC(=O)OC12CC3CCC4C(CCC5(C)C(C(C)CCCC(C)C)CCC45)C3(C)CC1O2` (configuration not stated), the growth inhibition is 71% (active) in test [1]; 48.4% in test [2]; 69.8% in test [3]; -1.2% in test [4]; 14.3% in test [5]; 42.2% in test [6].

Take `Cc1ccc2nc[nH]c2c1`: the growth inhibition is 0.35% in test [1]; -21.9% in test [2]; -10.8% in test [3]; -11.4% in test [4]; 4.05% in test [5]; 14.6% in test [6].

`CCCCCCCS(=O)(=O)CCCCC(=O)O`: the growth inhibition in test [1] is -17.4%; in test [2], -5.85%; in test [3], -7%; in test [4], -3.35%; in test [5], 6.7%; in test [6] it was -9.5%.

For the molecule `CCCOc1cc2c(cc1C(C)c1ccc(OCC)c(C)c1)OCO2` (configuration not stated), the growth inhibition was -1.7% in test [1]; 0.75% in test [2]; -9.05% in test [3]; -94% in test [4]; -3.9% in test [5]; -5.1% in test [6].

With `CC(O)CC(=O)c1ccc(O)cc1` (configuration not stated), the growth inhibition is -42% in test [1]; -41% in test [2]; -30.2% in test [3]; 1.7% in test [4]; -49.5% in test [5]; -41.3% in test [6].

As for `CCCCCC[C@H](C/C=C\CCCCCCCC(=O)OCCCC)OC(C)=O`, the growth inhibition was -14.7% in test [1]; 0.2% in test [2]; -10.2% in test [3]; -14.2% in test [4]; -29.4% in test [5]; -8.8% in test [6].

Consider `Cc1cc2nc(C(C)(C)O)[nH]c2cc1C`, for which the growth inhibition in test [1] was 0.2%; in test [2], -4.8%; in test [3] it was 2.8%; in test [4] it was 8.2%; in test [5], 1.6%; in test [6], 13.2%.

As for `NC(=O)Cc1ccccn1`, the growth inhibition was 5.05% in test [1]; -2.6% in test [2]; 2.95% in test [3]; -8.15% in test [4]; 5.25% in test [5]; 1.4% in test [6].

`COC(=O)c1ccccc1N=NNc1ccc(C(F)(F)F)c([N+](=O)[O-])c1`: the growth inhibition in test [1] was -10.4%; in test [2], -1.85%; in test [3] it was 16.1%; in test [4] it was -2.35%; in test [5] it was 9.95%; in test [6] it was -11.7%.

`C=C1CN=C(Nc2ccc(Cl)cc2)S1`: the growth inhibition in test [1] was -11.1%; in test [2], 18.1%; in test [3], -14.8%; in test [4], 17.2%; in test [5], 11.5%; in test [6] it was -13.7%.

With `COc1cc(C(=O)CCC(=O)O)c(OC)c(CBr)c1CBr`, the growth inhibition in test [1] is -20.3%; in test [2], -0.4%; in test [3], -2.7%; in test [4], -23.8%; in test [5], -2.15%; in test [6] it was -13.8%.

With `COC1CC2CC1C1COCC21` (configuration not stated), the growth inhibition in test [1] was 7.15%; in test [2], -4.05%; in test [3], -19.9%; in test [4] it was -12.4%; in test [5] it was -12.4%; in test [6] it was -7.6%.

Consider `OC1COC(O)(CNCCc2c[nH]c3ccc(OCc4ccccc4)cc23)C(O)C1O` (configuration not stated), for which the growth inhibition in test [1] was -25.5%; in test [2], 7.25%; in test [3], -18.2%; in test [4], -49.7%; in test [5], -20.7%; in test [6], 19.1%.

Take `CCCC(=O)OCC(COC(=O)CCC)OC(=O)CCC`: the growth inhibition in test [1] is -26.8%; in test [2], -8.35%; in test [3] it was -17.4%; in test [4], 24.6%; in test [5] it was 4.9%; in test [6], 7.1%.

`CCN(C)c1ccccc1`: the growth inhibition in test [1] is -5.8%; in test [2], -27.8%; in test [3], -3.2%; in test [4], -31.9%; in test [5] it was -6.6%; in test [6] it was 11.2%.

`CCc1ccc2c(c1)C(C)(CC)CCC2C` (configuration not stated): the growth inhibition in test [1] was -2.45%; in test [2] it was -6.5%; in test [3], -16.4%; in test [4] it was -43%; in test [5], -8.95%; in test [6] it was 8.7%.

Turning to `Nc1ccc(N)c(C(=O)O)c1`, the growth inhibition was -9.35% in test [1]; 15.1% in test [2]; 1.1% in test [3]; -2.5% in test [4]; -12.6% in test [5]; -8.9% in test [6].

In the case of `CC(C)C(=O)OC1CCCCC1Cc1ccccn1` (configuration not stated), the growth inhibition in test [1] was 21.1%; in test [2] it was -3.25%; in test [3] it was 29.1%; in test [4], -17%; in test [5] it was 24.1%; in test [6], -6.8%.

For the molecule `CCN(CC)Cc1c(C)cccc1O`, the growth inhibition in test [1] was -4.65%; in test [2], -4.35%; in test [3], -27.8%; in test [4], -49.5%; in test [5], -0.45%; in test [6] it was -16.4%.

Turning to `Cc1nc2ccccc2[nH]1`, the growth inhibition in test [1] is 3.8%; in test [2], -31.1%; in test [3], -4%; in test [4] it was 5.85%; in test [5] it was 3.45%; in test [6], 8.8%.

For `BrC1(Br)C2CC/C=C/CCCCC21` (configuration not stated), the growth inhibition in test [1] is -10.1%; in test [2], 13.9%; in test [3] it was 20.9%; in test [4], -1.85%; in test [5] it was -3.05%; in test [6], -27.1%.

With `CC(=O)c1cccc(OCC(O)CN2CCN(c3ccc(C)cc3)CC2)c1` (configuration not stated), the growth inhibition in test [1] is -12.3%; in test [2], 3.95%; in test [3], 4.1%; in test [4], -8.9%; in test [5], 3.15%; in test [6] it was -2.25%.

Take `CC1(Cc2ccccc2)NC(=S)NC1=O` (configuration not stated): the growth inhibition in test [1] was -1.25%; in test [2], -10.8%; in test [3] it was -9.9%; in test [4], 5.75%; in test [5], -1.7%; in test [6] it was -7.35%.

As for `C/C=C/C(=O)OC1CCCC1`, the growth inhibition in test [1] was 30.9%; in test [2], 11.7%; in test [3], 23.6%; in test [4] it was 18.9%; in test [5] it was 10%; in test [6], 23.9%.

Turning to `COc1ccc(OC)c2cc(C3(C)SCCCS3)ccc12`, the growth inhibition is -9% in test [1]; 9.35% in test [2]; 19.2% in test [3]; 15.3% in test [4]; 13.2% in test [5]; -12.2% in test [6].

As to `O=C(OCCOCBr)c1ccccc1`, the growth inhibition is -9.75% in test [1]; -32.5% in test [2]; 19.9% in test [3]; 18% in test [4]; 31.1% in test [5]; -14.3% in test [6].

With `CS(=O)(=O)Oc1ccc2cc(Br)ccc2c1`, the growth inhibition in test [1] was 13.6%; in test [2] it was -5.35%; in test [3], -0.3%; in test [4], 4.25%; in test [5], 31.4%; in test [6] it was 9.75%.

Consider `O=C(O)CC(NC(=O)c1cnc2ccccc2n1)C(=O)O` (configuration not stated), for which the growth inhibition was -3.65% in test [1]; -9.85% in test [2]; 4.3% in test [3]; -17.1% in test [4]; 12.7% in test [5]; -1% in test [6].

On to `O=C1CC2C3CC4(OCCO4)C4C3CC2C14` (configuration not stated), for which the growth inhibition in test [1] was 8.25%; in test [2] it was 2.45%; in test [3], 3%; in test [4] it was 8.65%; in test [5], 2.1%; in test [6] it was 5.8%.

As to `O=C(O)CCc1ccc2c(c1)C(=O)CC2`, the growth inhibition is -35% in test [1]; -27.9% in test [2]; -23.2% in test [3]; -16.1% in test [4]; -3.95% in test [5]; -37.4% in test [6].

With `COc1cc2nccnc2c(N)c1OC`, the growth inhibition in test [1] was 14.6%; in test [2], 7.65%; in test [3], 7.75%; in test [4], -1.7%; in test [5], -0.95%; in test [6] it was 19.9%.

In the case of `CC(=O)c1ccc(Cl)c(Cl)c1`, the growth inhibition in test [1] is -3.6%; in test [2] it was -0.5%; in test [3] it was -3.75%; in test [4], 14.9%; in test [5] it was 4.7%; in test [6] it was -15.3%.

In the case of `Cc1ccc(NC(=O)OCC2CC3C=CC2C3)cc1` (configuration not stated), the growth inhibition in test [1] is 95.5% (active); in test [2], 98.8% (active); in test [3], 99% (active); in test [4] it was 96.3% (active); in test [5] it was 95.2% (active); in test [6], 97.7% (active).

Regarding `CCOc1ccc(/C=C\C(=O)O)cc1`, the growth inhibition in test [1] is -1.9%; in test [2], -19.6%; in test [3] it was 8.5%; in test [4], -5.75%; in test [5], 1.25%; in test [6], 1.55%.

Consider `Nc1ccc(C(=O)Nc2ccc3c(O)cc(S(=O)(=O)O)cc3c2)cc1`, for which the growth inhibition in test [1] was 23.2%; in test [2] it was 5.55%; in test [3] it was 2.65%; in test [4] it was -6.5%; in test [5] it was -10.5%; in test [6] it was 8.6%.
